Measurements reported in PubChem BioAssay (NCI).
This is part of a sample that, as a whole, favours compounds with a hit. Of some 83,000 tested, about 20% had one in any assay.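 Negative percent growth values reflect cell death: -40 means 40% of the cells present at the start died, and -100 means all died.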 The source made the active and inactive calls.

These molecules were tested on LOX IMVI melanoma (assay: NCI-60 one-dose screen, 48 h (100 = growth as untreated, 0 = no growth, -100 = all killed)). Details: 10 µM unless noted.
Experimental: Growth inhibition of the LOX IMVI human tumor cell line is measured as a screen for anti-cancer activity. Cells are grown in 96 well plates and exposed to the test compound for 48 hours. Compounds are tested at a single concentration, which is 10^-5 M for most compounds. The reported endpoint is percent growth (GI% or GIPRCNT), where numbers from 0 - 100% represent growth inhibition, and numbers from -100% - 0 represent cell death. For example, a value of 40 represents 60% growth inhibition. A value of 0 means no net growth occurred over the course of the experiment. A value of -40 indicates 40% of cells at the beginning of the experiment died by the end of the experiment. A value of -100 means all cells are dead at the end of the experiment.
NCI-60 Human Tumor Cell Lines Screen was performed using the standard one-dose NCI protocol, which is described in more detail at https://dtp.cancer.gov/discovery_development/nci-60/default.htm.
Compounds with GIPRCNT values below 10 were considered active. Activity score was based on GIPRCNT using the following formula: […]
Score is 0 for GIPRCNT values of 100 or above, 50 for GIPRCNT values of 0, and 100 for GIPRCNT values of -100.

For `NC(=O)c1cc(Cl)ccc1NC(=O)COc1ccccc1`, which growth is on record?
The growth was 59.4% (inactive).

With `CCN1CCN(c2ccc(Nc3ncc4ccc5ncn(C(C)C)c5c4n3)nc2)CC1` as the molecule, how does the growth read?
Its growth is -33.3% (active).

How did the growth turn out when `CCN(C(=O)c1ccc2c3c(cccc13)C=C2)c1ccccc1` was run?
The growth was 108% (inactive).

For `O=C(NCc1cccnc1)c1ccc([N+](=O)[O-])o1`, which growth is on record?
The growth was -77.9% (active).

For `COc1ccccc1-n1c(SCc2cc(OC)c(OC)c(OC)c2)nc2ccc(Cl)cc2c1=O`, which growth is on record?
The growth was 33.2% (inactive).

With `CCCCCCCC/C=C\CCCCCCCCOc1cccc(CC(=O)NCC[N+]2(C)CCOCC2)c1` as the molecule, how does the growth read?
The growth was 91.3% (inactive).

How did the growth turn out when `O=C(Nc1ccccc1)Oc1cccc2cccnc12` was run?
The growth was 61% (inactive).

How did the growth turn out when `NC(=O)c1cccc(-n2ccc3cc(NC(=O)Nc4ccc(Cl)c(Cl)c4)ccc32)n1` was run?
The growth was 81.9% (inactive).

Which growth does the source give for `Clc1ccc(C2=NN(c3ccccc3)[C@H](c3cn(-c4ccccc4)nc3-c3ccccc3)C2)cc1` here?
Its growth is 96.4% (inactive).

Which growth does the source give for `O=c1onc(-c2ccccc2)c2ccccc12` here?
The growth was 97.5% (inactive).

Which growth does the source give for `CCC(C)Oc1cc(/C=N/NC(=O)c2cnn3c2NC(c2ccccc2)C3)ccc1OC` (stereo not given) here?
Its growth is 26.1% (inactive).

For `Cc1ccc2nc(NC(=O)CSC(=S)N3CCN(C)CC3)sc2c1`, which growth is on record?
The growth was -72.3% (active).

Which growth does the source give for `O=c1[nH]c(-c2ccccn2)nc2sc3c(c12)CCCCCC3` here?
Its growth is 29.7% (inactive).

With `COc1cc(/C=C/C(=O)C(=Cc2ccc(F)c(F)c2)C(=O)/C=C/c2ccc(O)c(OC)c2)ccc1O` as the molecule, how does the growth read?
Its growth is -82.5% (active).

How did the growth turn out when `Nc1cc2[nH]c(=O)c3ccccc3c2cc1Br` was run?
Its growth is 74.5% (inactive).

Which growth does the source give for `COc1cccc(OC)c1OC(=O)c1ccccc1` here?
The growth was 92.7% (inactive).

For `COc1cc(C(F)(F)F)ccc1-c1cc(-c2ccc(F)cc2)n[nH]1`, which growth is on record?
Its growth is 96.9% (inactive).

For `COc1ccc(/C=N/NC(=O)c2cnn(CC(O)Cc3ccccc3)c2N)cc1OC1CCCC1` (stereo not given), which growth is on record?
The growth was 82.4% (inactive).

With `COc1cc(NC(=O)COc2ccccc2)c(C(N)=O)cc1OC` as the molecule, how does the growth read?
The growth was 59.1% (inactive).

How did the growth turn out when `O=C1C(N2CCOCC2)=Cc2cccc3cccc1c23` was run?
The growth was 101% (inactive).

`COc1cc(C2C3=C(COC3=O)N(CCO)c3cc4c(cc32)OCO4)cc(OC)c1O` (stereo not given) was tested. Which growth did it give?
The growth was 40.1% (inactive).

With `C=C[C@H]1C[C@@H]2C[C@@H]3[C@H]4C/C=C\C(=O)NCCCC5NC(=O)C(=C(O)/C=C/[C@@H]4CC(=O)[C@H]3[C@@H]2[C@H]1C)C5=O` (stereo not given in full) as the molecule, how does the growth read?
Its growth is -47.2% (active).

`COc1ccc(OC)c(C2C(C#N)=C(N)Oc3cc(O)ccc32)c1` (stereo not given) was tested. Which growth did it give?
Its growth is 100% (inactive).

With `NC(=O)c1cc(I)ccc1NC(=O)COc1ccc(Cl)cc1Cl` as the molecule, how does the growth read?
Its growth is 93.3% (inactive).

How did the growth turn out when `COc1ccc(NS(=O)(=O)c2ccc(-c3cnc(C4CC4)o3)cc2)cc1` was run?
Its growth is 50.8% (inactive).

How did the growth turn out when `Nc1cc(Br)c(-c2nnc(CCC(=O)c3nc4ccccc4[nH]3)o2)c(Br)c1` was run?
Its growth is 44.7% (inactive).

With `Fc1c[c-]c(-c2ccccn2)c(F)c1.Fc1c[c-]c(-c2ccccn2)c(F)c1.[Cl][Pt+].[Cl][Pt+].c1ccc([PH+](C[PH+](c2ccccc2)c2ccccc2)c2ccccc2)cc1` as the molecule, how does the growth read?
Its growth is 20.5% (inactive).

For `COC(=O)[C@H]1CCCN1C(=O)[C@H]1CCCN1C(=O)[C@@H](Cc1c[nH]c2ccccc12)NC(=S)Nc1cc(C(F)(F)F)cc(C(F)(F)F)c1`, which growth is on record?
Its growth is 44.2% (inactive).

`COc1ccccc1CNCCCCCCCCCCCCN1C(=O)c2ccc3c4c(ccc(c24)C1=O)C(=O)N(CCCCCCCCCCCCNCc1ccccc1OC)C3=O` was tested. Which growth did it give?
Its growth is 56.4% (inactive).

`COc1cc(/C=N/NC(=O)c2cnn3c2NC(c2ccccc2)C3)cc(OC)c1OC` (stereo not given) was tested. Which growth did it give?
The growth was 61.3% (inactive).

How did the growth turn out when `O=C(c1cnn2c1NC(c1ccc(F)cc1)C2)N1CCCCC1` (stereo not given) was run?
The growth was 103% (inactive).

Which growth does the source give for `C=C(C)CCCC(C)CC#N` (stereo not given) here?
The growth was 99.2% (inactive).

`Cn1c2c(cc(S(=O)(=O)c3ccccc3)c1=O)CCc1c-2cnn1-c1ccccc1Cl` was tested. Which growth did it give?
The growth was 107% (inactive).

`Cc1nc2ccc(Cl)cc2n1C` was tested. Which growth did it give?
The growth was 108% (inactive).

How did the growth turn out when `COc1nc2c(cc1S(=O)(=O)c1ccccc1)CCc1c-2cnn1-c1ccccc1` was run?
Its growth is 90% (inactive).

How did the growth turn out when `COC(=O)c1c2c(c(C)[n+]([O-])c1C)C(=O)C=C(NCc1cccc(OC)c1)C2=O` was run?
Its growth is -79.7% (active).

How did the growth turn out when `CC(C)(C)CC(C)(C)N(CSc1ccc(Cl)cc1)CSc1ccc(Cl)cc1` was run?
The growth was -34.6% (active).

`COc1cccc(C2C3=C(COC3=O)N(CCO)c3cc4c(cc32)OCO4)c1` (stereo not given) was tested. Which growth did it give?
The growth was 53.8% (inactive).

`COc1cc2nc(N3CCC[C@H](NC4=CC(=O)c5ccccc5C4=O)C3)nc(N)c2cc1OC` was tested. Which growth did it give?
The growth was -82.9% (active).

How did the growth turn out when `COc1ccc(S(=O)(=O)ON=C2C=C(C)C(=O)C(C)=C2)cc1` was run?
Its growth is 62% (inactive).
